KLK7 zymogen act – activates the human kallikrein-7 zymogen | P49862 | purified proKLK7, EDANS-DABCYL substrate fluorescence; 100% is mature enzyme control, 0% vehicle | activation, % at 7 µM | 370,000 tested, 0.9% active;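 active means activation above the mean of all tested compounds plus 3 SD, computed per campaign excluding outliers beyond control limits, cut at about 13% in these data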
ADAM10 inh – inhibits human ADAM10; O14672; recombinant ADAM10, EDANS/DABCYL FRET peptide cleavage, 3 h; inhibition, % at 7 µM; 370,000 tested, 0.62% active; AID 720582;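 active means inhibition above a per-campaign cutoff equal to the mean of compounds falling between control-based bounds plus 3 SD, cut at about 20% in these data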;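 further: 0% = DMSO wells while the 100% control is not disclosed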
Target sequence (O14672 214-748 limits assumed): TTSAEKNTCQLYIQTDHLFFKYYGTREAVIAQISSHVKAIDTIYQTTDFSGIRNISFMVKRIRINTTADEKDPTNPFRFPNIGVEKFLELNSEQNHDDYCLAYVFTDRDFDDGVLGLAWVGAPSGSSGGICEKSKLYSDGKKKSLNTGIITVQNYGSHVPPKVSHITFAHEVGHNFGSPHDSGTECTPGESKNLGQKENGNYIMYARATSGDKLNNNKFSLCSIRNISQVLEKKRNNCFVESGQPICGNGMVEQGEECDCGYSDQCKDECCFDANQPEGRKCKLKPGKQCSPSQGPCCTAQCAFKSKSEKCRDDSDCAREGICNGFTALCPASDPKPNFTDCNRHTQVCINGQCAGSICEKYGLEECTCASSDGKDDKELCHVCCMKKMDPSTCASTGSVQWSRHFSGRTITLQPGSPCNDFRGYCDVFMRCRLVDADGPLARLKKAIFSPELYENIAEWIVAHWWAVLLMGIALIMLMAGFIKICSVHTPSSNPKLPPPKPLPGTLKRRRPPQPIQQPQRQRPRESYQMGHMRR
HGIII-sPLA2 inh – Inhibits HGIII-sPLA2 liposome hydrolysis, primary screen. inhibition, % at 12.2 µM. QFRET BODIPY PC-A2 liposome hydrolysis, fluorescence. 370,000 tested, 0.56% active. Q9NZ20. AID 743126;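 active means inhibition above mean plus 3 SD of compounds lying within the high and low control bounds, cut at about 19% in these data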;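 further: 0% = median of test compound wells and 100% = no enzyme DMSO wells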
ADAM17 inh – ADAM17 inhibition, QFRET primary screen. P78536. recombinant ADAM17, EDANS/DABCYL FRET peptide cleavage. inhibition, % at 6.95 µM. 370,000 tested, 0.83% active;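 active means inhibition above the mean of compounds lying between control limits plus 3 SD, set per campaign, cut at about 8.5% in these data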;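 further: 0% = DMSO-only wells as the low control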
NRP1-CendR mod – alters CendR peptide binding to human NRP-1. FAM-RPARPAR peptide binding to NRP-1, fluorescence polarization. inhibition, % at 25 µM. O14786. 360,000 tested, 0.85% active;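 active means inhibition or corrected inhibition above about 18%, plus a signal ratio from 0.5 to 1.5, limit read from the data, passing the limit was not always enough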
KLK7 act conf – proKLK7 activation, confirmation; shares compounds with KLK7 zymogen act; purified proKLK7, EDANS-DABCYL substrate fluorescence; scaled: vehicle 0, mature enzyme 100; activation, % at 7 µM; 3,200 tested, 68% active;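 active means activation, as change over the incubation, above the mean of all tested compounds plus 3 SD, cut at about 13% in these data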
EDANS-DABCYL int – fluorescence interference counter-screen for KLK7 activators | shares compounds with KLK7 zymogen act | EDANS-DABCYL substrate fluorescence interference, no enzyme, 4 h; solvent 0%, active enzyme control 100% | activation, % at 7 µM | 3,200 tested, 80% active;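 active means activation above the all-compound mean plus 3 SD, ignoring values outside control-based bounds, cut at about 4.8% in these data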;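 further: value is the 4 h activation minus the activation read at time zero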
K7 EDANS ctr – counter-screen for kallikrein-7 activators: EDANS-DABCYL interference, dose response | EDANS-DABCYL peptide fluorescence interference, no enzyme | AID 720493 | EC50, µM | 250 tested, 20% active | shares compounds with KLK7 zymogen act;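 active means compounds that raise the fluorescence signal in this interference counterscreen, with EC50 at or below 10 µM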;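 further: intact quenched peptide substrate alone read at 355 nm excitation and 520 nm emission; signal is fluorescence gain from T0 to T4 after four hours at room temperature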
* marks the source's active call; other numbers are inactive results; i = inactive; x = no result shown. The list is not random: actives were taken first. Their share in the collection is about 3.4%.

SMILES | KLK7 zymogen act | ADAM10 inh | HGIII-sPLA2 inh | ADAM17 inh | NRP1-CendR mod | KLK7 act conf | EDANS-DABCYL int | others
Cc1cc2[nH]c(=O)c(=O)[nH]c2cc1S(=O)(=O)NCc1ccccc1 | 22.6* | i | 0.5 | -188.0 | 2.7 | 3.7 | 6.0*
CCOC(=O)CC(=O)CSc1nc2c(c(C)c1C#N)CCC2 | 44.7* | -78.5 | -8.2 | -24.2 | 9.3 | 74.5* | 70.4*
Cc1cccn2c(=O)c3cc(C#N)c(=NC(=O)c4cccs4)n(CCCOC(C)C)c3nc12 | 6.8 | i | -2.2 | -382.1 | -33.8 | x | x
O=C(NC1CC1)c1ccc(-c2cnc3cccnn23)cc1 | 76.6* | i | 4.4 | i | 2.8 | 82.5* | 78.7*
CCN1C(=O)/C(=C2\SC(=S)N(CCCOC)C2=O)c2ccccc21 | 19.7* | -4.1 | 4.7 | -6.6 | 11.7 | 0.6 | 1.0
COC(=O)C1=C(C)N(Cc2ccc(C(F)(F)F)cc2)C(=NCc2ccccc2)NC1c1ccc(Cl)cc1 (stereo not given) | 0.3 | 1.3 | 2.3 | 3.0 | x | x | x
C[C@]12c3[nH]c4cc(-c5ccco5)ccc4c3CCN1C(=O)[C@@H](CC(=O)NCc1cccc(C(F)(F)F)c1)C[C@@H]2C(=O)N1CCOCC1 | 16.1* | -436.6 | -8.8 | -125.2 | -13.9 | -1.4 | -2.2
COC(=O)c1nn(-c2ccc3c(c2)OCO3)cc1O | 13.3* | -79.5 | -0.4 | -28.1 | 5.6 | 4.4 | 4.0
COc1cccc(NC(=O)CN2C(=O)CSc3ccc(S(=O)(=O)N4CCOCC4)cc32)c1 | 0.1 | 3.2 | -1.6 | 3.8 | 10.0 | x | x
CCCC(=O)Oc1ccc2c(C)cc(=O)oc2c1 | 655.6* | i | -2.6 | i | -8.0 | 685.6* | 706.4*
c1cc2c3c(cccc3c1)C(N1CCCCCC1)=N2 | 51.8* | -162.0 | 0.5 | -39.9 | -0.5 | 7.2 | 9.4*
COc1ccc(OC)c(NC(=O)c2cc(S(=O)(=O)NCc3ccco3)ccc2F)c1 | 13.4* | -2.0 | -26.8 | -0.7 | 0.4 | -0.6 | 0.8
COCCNC(=O)c1cc2cc3ccc(OC)cc3nc2o1 | 34.8* | i | -4.2 | i | -2.1 | 67.3* | 78.1*
COCc1cc(C)nc(SCC(=O)Nc2cccc(C)c2C)c1C#N | -0.1 | -0.3 | 0.6 | -3.6 | -1.5 | x | x
C=CCN(CC=C)CC(O)Cn1c2ccccc2c2ccccc21 (stereo not given) | -0.2 | -7.5 | -8.5 | -5.2 | -4.0 | x | x
COc1ccc(-c2cc(C(=O)N/N=C/c3cccnc3)c3cc(C)cc(C)c3n2)cc1 | 112.5* | -187.2 | -2.7 | -66.4 | 12.7 | -312.6 | -284.8
N#Cc1ccccc1COC(=O)c1cc(S(=O)(=O)N2CCOCC2)ccc1F | 0.6 | -11.4 | -7.4 | -4.6 | -9.6 | x | x
COC(=O)c1nn(-c2ccc3c(c2)CCN3C(C)=O)cc1O | 124.1* | i | 5.1 | -444.9 | -11.2 | 29.1* | 30.9*
COc1ccc(S[C@]2(C(=O)N3CCN(c4ncccn4)CC3)CC(=O)N(S(=O)(=O)c3ccc(F)cc3)[C@@H]2c2ccc(OC)cc2)cc1 | -1.0 | 14.4 | -7.2 | 6.7 | x | x | x
CC1(C)CC(=O)c2cc(OCC(=O)NCc3cccnc3)ccc2O1 | 48.5* | i | 5.9 | i | -5.8 | 61.8* | 65.6*
Cc1ccc(Cn2cc(CN3[C@@H](CC(C)C)COc4cc(Br)ccc4S3(=O)=O)nn2)cc1 | -0.6 | -13.8 | 14.1 | -1.3 | x | x | x
CC(COc1ccccc1C#N)CN1CCC(C(O)(c2ccccc2)c2ccccc2)CC1 (stereo not given) | 0.2 | 4.0 | -19.9 | 2.0 | x | x | x
CCC[C@H]1[C@@H](OC(=O)NCCc2ccccc2)CC[C@@]23CCCN2C(=O)CCC[C@@H]13 | x | -10.2 | 6.7 | -4.6 | x | x | x
CC(=O)Nc1cccc(NC(=O)CSc2ncc(C(=O)Nc3ccccc3)c(=O)n2C)c1 | 100.0* | -17.3 | -10.8 | -6.8 | -3.8 | 6.4 | 13.2*
CN(C)c1ccc(/C=N/NC(=O)CNC(=O)c2ccncc2)cc1 | 0.6 | -92.4 | 2.7 | -25.6 | -11.0 | x | x
Cn1c(-c2ccc(C=O)s2)nc2ccccc21 | 47.7* | i | 11.9 | -465.8 | 6.8 | 52.3* | 55.6*
CCNC(=O)Nc1ccc2c(c1)c(=O)n(C)n2CC=C(C)C | 40.4* | i | 14.8 | i | -8.3 | 32.7* | 31.2*
COC(=O)c1cc(-c2cc3ccccc3o2)c(=O)n2c1CCC2 | -3.7 | -422.3 | 6.3 | -111.6 | x | x | x

Screening data: PubChem, several laboratories
